Pf growth 96h: P. falciparum growth inhibition at 96 hour, primary screen for plastid delayed-death inhibitors. Potency, µM (doses to about 28.7 µM), for inactives: top-dose activity change, negative = inhibition, actives largely listed as inhibitors. P. falciparum luciferase reporter growth, 96 h. 320,000 tested, 6.9% active; further: on the % scale 0 is the no-effect control and ±100 the full control effect
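Luminescence readout: decreased luciferase signal marks inhibited growth of reporter-expressing P. falciparum in infected red cells (2% hematocrit, 0.05% parasitemia final), exposed to compound two generations (96 h, 37 C, 5% CO2).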
Sm TGR inh: S. mansoni TGR enzyme inhibition. Q962Y6. purified TGR, DTNB reduction, TNB absorbance 405 nm. Potency, µM (series often up to 114 µM), inactives show at the top dose activity change, negative = inhibition, most hits filed as inhibitors. 360,000 tested, 3% active. AID 485364; further: on the % scale 0 is the no-effect control and ±100 the full control effect; nearly all actives have a fitted effect of over 60% in size
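Kinetic colorimetric format: TGR-catalysed, NADPH-driven DTNB reduction monitored via TNB absorbance. Enzyme dispensed at 20 nM; compound exposure 15 min at room temperature before reaction start.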
NS1 inh: influenza NS1 inhibition | Potency, µM (top dose mostly 46.1 µM), for the others: at the top dose activity, positive = more growth | 270,000 tested, 0.4% active | AID 2326; calls by dose curve; further: actives are rising curves; nearly all actives have a fitted effect of over 50% in size
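Recovery from NS1-induced slow growth read by OD600 in budding yeast switched to galactose assay medium (pH 6.0, -URA) at 1:100 dilution. Compound 23 nl per well; the matching strain lacking NS1 serves as control.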
AMA1 RON2 block: inhibitors of Plasmodium falciparum AMA1-RON2 interaction | AlphaScreen AMA1-biotinylated RON2 peptide binding | Potency, µM (doses to about 58.2 µM), without a hit: at the highest dose activity change, negative = inhibition, usual class: inhibitors | 360,000 tested, 0.2% active | AID 720542;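 further: 0% = vehicle wells and -100% = peptide control; nearly all actives have a fitted effect of over 45% in size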
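AMA1 (3D7) with his tag at 25 nM final met compounds first, then biotinylated RON2 peptide at 25 nM; detection used donor plus acceptor beads, 10 µg/mL apiece, read by AlphaScreen after 30 min at room temperature.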
Pf growth 48h: P. falciparum growth inhibition at 48 hours (one generation). P. falciparum luciferase growth in erythrocytes, 48 h. Potency, µM (top dose mostly 28.7 µM), without a hit: top-dose activity change, negative = inhibition, hits mostly inhibitors. 310,000 tested, 5.9% active; further: on the % scale 0 is the no-effect control and ±100 the full control effect
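Luciferase-expressing parasites in RBCs, 2% Hct / 0.1% parasitemia final; RPMI 1640 + 0.5% Albumax; 37 C, 5% CO2, one generation; luminescence read-out, lower signal = inhibition.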
Numbers without * were called inactive; u = inconclusive; x = no result shown; [ ] = dose if it differs, or a comment. A selection: hits, their analogues and other compounds. The true share with any hit is near 11%. Unless noted, the call rests on the fitted dose curve; in most records, active means well fitted curve in the direction sought with a large enough effect; inconclusive means small, poorly fitted or top-dose-only effect, or another doubt; inactive means no such curve, though single readings can be large; an effect the other way counts as inactive or inconclusive. Potency means the concentration at half of the fitted maximal effect.

SMILES	Pf growth 96h	Sm TGR inh	NS1 inh	AMA1 RON2 block	Pf growth 48h
CCC(c1nnnn1Cc1ccco1)N(Cc1ccccc1OC)Cc1cc2cc(C)ccc2[nH]c1=O (centres undefined)	u	-21%	-26%	5%	1.5µM*
CCCn1c(/N=C/c2c[nH]c3ccccc23)nc2ccccc21	33%	9%	-13%	-8%	33%
O=C(/C=C/c1ccc2c(c1)OCO2)Nc1cccnc1	-19%	1%	x	-1%	440%
CC(=O)N[C@@H](Cc1c[nH]c2ccccc12)C(=O)OCC(=O)Nc1ccc(S(=O)(=O)N(C)C)cc1	36%	-1%	x	-5%	-7%
CCOc1ccc(S(=O)(=O)N2CCC(C(=O)OCc3cccc(OC)c3OC)CC2)cc1	u	0%	x	1%	9.3µM*
CC(C(=O)Nc1ccncc1)(c1ccccc1)c1ccccc1	10µM*	x	1%	4%	u
CN(Cc1nccn1C)C(=O)CC1C(=O)NCCN1Cc1cccc(Oc2ccccc2)c1 (centres undefined)	6%	-29%	0%	15%	-3%
O=C(CCc1ccco1)CCc1ccco1	x	x	x	0%	x
COc1cc(NC2c3ncccc3C(=O)N2Cc2ccco2)cc(OC)c1 (centres undefined)	3.7µM*	45µM*	1%	-21%	u
CC(C)(C)n1nnnc1C(c1cccnc1)N1CCN(c2cccc(C(F)(F)F)c2)CC1 (centres undefined)	-25%	-12%	1%	-12%	3.7µM*
Cc1c(Cl)cccc1NC(=O)C(C)N(c1ccccc1)S(C)(=O)=O (centres undefined)	x	-8%	x	x	x
CCN(CCCNC(=O)c1cc2c(=O)[nH]c3ccccc3c2s1)c1ccccc1	x	6%	x	x	x
CCOC(=O)c1c(NC(=O)COC(=O)c2ccc(C)s2)sc2c1CC(C)(C)NC2(C)C	4%	0%	x	-15%	-6%
COc1ccc(S(=O)(=O)N(CC(=O)Nc2ccc(S(=O)(=O)N3CCOCC3)cc2)Cc2ccc(F)cc2)cc1	u	2%	16%	6%	15µM*
CC1CCN(Cc2ccc(NC(=O)C3CCN(c4nnc(-n5cccc5)s4)CC3)cc2)CC1	8%	2%	-4%	-2%	7.4µM*
Cc1ccc(/C=C/C(=O)N2CCN(S(=O)(=O)/C=C/c3ccccc3)CC2)o1	5.9µM*	14µM*	-1%	-6%	3%
COc1ccc(NC(=O)C2CCC(CNS(=O)(=O)c3cccs3)CC2)cc1 (centres undefined)	13µM*	-3%	x	0%	4%
O=S(=O)(c1ccccc1)c1nc(-c2ccc(F)cc2)oc1NCC1CCCO1 (centres undefined)	u	45µM*	x	-2%[11.6 µM]	u
Cc1cccc(N(CC(=O)NC(C)(C)C)C(=O)CCC(=O)Nc2ccccn2)c1	u	2%	-8%	7%	-18%
Cc1cc(C)cc(-n2c(SCC(=O)N3CCCCC3)nc3c([nH]c4ccccc43)c2=O)c1	x	3%	x	x	x
CCC12CN3CC(CC)(CN(C1)C3c1ccc(OC(C)C)cc1)C2=O (centres undefined)	4.7µM*	0%	-13%	6%	u
O=C(O)CSCC(=O)Nc1ccc(Cl)cc1C(F)(F)F	19%	x	0%	u	3%
CSCC[C@H](NC(=O)N1CCn2c1nc1ccccc12)C(=O)NC1CC1	41%	1%	-1%	12%	-12%
COc1cc2c(cc1/C=C/C(=O)O)OC(C)C2 (centres undefined)	3%	17%	x	-2%	8%
CCN1CCN(Cc2nnc(-c3ccc(C)cc3)o2)CC1	23%	-10%	5%	8%	33%
SMILES	Pf growth 96h	Sm TGR inh	NS1 inh	AMA1 RON2 block	Pf growth 48h
CN1CCc2nc3sc(C(=O)C45CC6CC(CC(C6)C4)C5)c(N)c3cc2C1	2.6µM*	u	u	9%	9.3µM*
COC(=O)c1ccc(C2/C(=C(/O)c3ccc(Cl)cc3)C(=O)C(=O)N2C2CCS(=O)(=O)C2)cc1 (centres undefined)	38%	-2%	-2%	-14%	0%
COc1ccc(N(CC(=O)NCc2ccccc2)C(=O)CCC(=O)Nc2cc(C)ccn2)c(OC)c1	0.47µM*	2%	-35%	-9%	1.7µM*
Cc1c(Nc2c3c(c(C#N)c4nc5ccccc5n24)CCC3)c(=O)n(-c2ccccc2)n1C	13%	32µM*	28%	x	-2%
Cc1sc(NC(=O)CSc2nnc(-c3ccc(F)cc3)o2)c(C#N)c1C	9.3µM*	-22%	5%	10%	-13%
COc1ccccc1-c1nn2c(=O)cc(CN3CCN(C(=O)/C=C/c4ccccc4)CC3)nc2s1	x	-23%	x	x	x
COC1=C/C(=C/c2c(N)n3c(nc2=O)sc2cc(S(C)(=O)=O)ccc23)C=CC1=O	u	-5%	10%	6%	u
CCn1c(=O)cc(SCC(=O)NCc2ccc(Cl)cc2)c2ccccc21	x	-8%	x	x	x
Cc1ccc(C(=O)N2NC(c3ccccc3F)C3C(=O)N(c4cccc(C)c4)C(=O)C32)cc1 (centres undefined)	2.1µM*	-7%	-5%	0%	47%
O=C1Nc2ccc(Br)cc2C1(O)c1ccccc1 (centres undefined)	u	8%	-1%	2%	6.6µM*
C/C(=N/NC(=O)c1ccc(-c2ccccc2)cc1)c1cccc(O)c1	5.9µM*	0%	27%	72%	5%
COP(=O)(OC)C(=NNS(=O)(=O)c1ccc(C)cc1)c1ccccc1	x	x	x	3%	x
Cc1nnc(SC(=O)N2c3ccccc3Sc3ccccc32)s1	x	-21%	-9%	-17%	10µM*
COC(=O)[C@]1(C)N[C@H](CN(C)S(=O)(=O)c2ccc(F)cc2)[C@@H]2C(=O)N(C)C(=O)[C@@H]21	x	x	x	-7%	x
CCCN(CCC)S(=O)(=O)c1cc(Br)cc2c1N(C(=O)CC)CC2	u	-4%	-105%	-4%	1µM*
COc1cccc(CN(C)CC(=O)Nc2ccccc2C(=O)NC2CC2)c1	-26%	0%	x	23%	-24%
CCOC(=O)C1(C)NC(c2cccs2)C2C(=O)N(c3ccc(OC)cc3)C(=O)C21 (centres undefined)	u	11%	-4%	-1%	3%
COc1ccc(C(CC(=O)N2CCOCC2)c2c(OC)cc(OC)c3ccc(=O)oc23)cc1 (centres undefined)	u	-16%	-6%	4%	u
CCC1C(=O)CC(c2ccc([N+](=O)[O-])cc2)NC1c1ccc([N+](=O)[O-])cc1 (centres undefined)	26%	2%	-2%	-22%	13µM*
COc1ccc(C)cc1NC(=O)CSc1nnc(-c2ccc(C)cc2)o1	-8%	6%	-6%	-1%	x
Cc1nc(-c2ccc(S(=O)(=O)Nc3ccc(S(N)(=O)=O)cc3)cc2)co1	10µM*	-11%	-5%	5%	-4%
CC1CN(C(=O)COC(=O)c2ccc(Cl)nc2)CC(C)O1 (centres undefined)	8%	4%	x	-5%	3%
Cc1ccc(-c2c[n+](CC(=O)Nc3cc(=O)n(C)c(=O)n3C)c3n2CCC3)cc1	1.2µM*	-1%	22%	-7%	4.1µM*
Cc1ccccc1C(=O)c1c[nH]c(C(=O)NCCc2ccccn2)c1	9.3µM*	7%	x	5%	12µM*
